Reference: PubChem BioAssay (Tox21)
Several values for one entry are separate records, joined by “and”; a condition that tells them apart may be missing. Identical values can stand only once. Activity calls are given as the source filed them. Unless noted, calls come from the whole dose curve; as a rule, active = well fitted curve in the direction sought with a large enough effect in the repeat runs; inconclusive = weak or mixed curves; inactive = no such curve, though single readings can be large; an effect the other way counts as inactive or inconclusive.

Key:
[1] = qHTS assay for small molecules that induce genotoxicity in human embryonic kidney cells expressing luciferase-tagged ATAD5 (AID 651632); note: nearly all actives have a fitted effect of over 15% in size
Method in brief: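 ATAD5-luc HEK293T, 2,000 cells/well; cpd or DMSO pin-transferred; 16 hr, 37C/5% CO2; Amplite 30 min RT; luminescence.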

[2] = qHTS assay for small molecules that induce genotoxicity in human embryonic kidney cells expressing luciferase-tagged ATAD5 - cell viability (AID 651634; calls by dose curve; note: nearly all actives have a fitted effect of over 25% in size)
Method in brief: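 Fluorescence from CellTiter-Fluor, reporting protease activity within live cells, served as the viability read-out. HEK293T cells carrying luciferase-tagged ATAD5 had been treated with compound for 15.5 hr at 37C.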

[3] = qHTS assay for small molecule disruptors of the mitochondrial membrane potential (AID 720635); note: potency is the fitted concentration of half-maximal effect
Method in brief: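 HepG2 cells (2,000/well) attached overnight at 37C, then took compound for 1 hr at 37C, 5% CO2. Mito-MPS dye was added for 30 min; fluorescence was read at 490/535 nm (monomers) and 540/590 nm (aggregates).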

[4] = qHTS assay to test for compound auto fluorescence at 535 nm (green) in HEK293 cells (AID 720680)
[5] = qHTS assay to test for compound auto fluorescence at 460 nm (blue) in HepG2 cell free culture (AID 720685)
Method in brief: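 Compound (23 nL) or DMSO pinned into cell-free MEM with 10% FBS; blue fluorescence read at 405/460 nm excitation/emission, expressed as auto-fluorescence equivalency to triamterene.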

[6] = qHTS assay for identifying genotoxic compounds that show differential cytotoxicity against isogenic chicken DT40 cell lines with known DNA damage response pathways - wild type cell line (AID 743012); note: nearly all actives have a fitted effect of over 60% in size; note: potency is the fitted concentration of half-maximal effect
Method in brief: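 Wild type DT40, 300 cells/well, ~0.5 h settle at 37 C/5% CO2; compounds in DMSO added by pintool; 40 h at 37 C/5% CO2; CellTiter-Glo, 30 min RT; luminescence.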

[7] = qHTS assay for identifying genotoxic compounds that show differential cytotoxicity against isogenic chicken DT40 cell lines with known DNA damage response pathways - Rev3 mutant cell line (AID 743014); note: nearly all actives have a fitted effect of over 55% in size; note: potency is the fitted concentration of half-maximal effect
[8] = qHTS assay for identifying genotoxic compounds that show differential cytotoxicity against isogenic chicken DT40 cell lines with known DNA damage response pathways - Rad54/Ku70 mutant cell line (AID 743015); note: nearly all actives have a fitted effect of over 60% in size; note: potency is the fitted concentration of half-maximal effect
[9] = qHTS assay to identify small molecule antagonists of the androgen receptor (AR) signaling pathway - cell viability counter screen (AID 743033; note: nearly all actives have a fitted effect of over 45% in size)
[10] = qHTS assay to identify small molecule antagonists of the thyroid receptor (TR) signaling pathway - cell viability counter screen (AID 743064); note: nearly all actives have a fitted effect of over 50% in size; note: potency is the fitted concentration of half-maximal effect
Method in brief: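 Same-well viability check: GH3.TRE-Luc cells stimulated with 1 nM T3 alongside test compound for 23.5 h, followed by CellTiter-Fluor fluorescence.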

[11] = qHTS assay to identify small molecule antagonists of the thyroid receptor (TR) signaling pathway (AID 743065); note: nearly all actives have a fitted effect of over 55% in size; note: potency is the fitted concentration of half-maximal effect
Method in brief: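 GH3.TRE-Luc rat pituitary cells carrying two TR response elements driving luciferase were plated for 4 h, given compound plus 1 nM T3 (final), and incubated 23.5 h at 37 C. ONE-Glo luminescence measured reporter inhibition; CellTiter-Fluor fluorescence tracked cytotoxicity.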

[12] = system: thyroid hormone receptor (rat, GH3 cells); test: qHTS assay to identify small molecule agonists of the thyroid receptor (TR) signaling pathway (AID 743066; calls by dose curve)
[13] = qHTS assay to identify small molecule antagonists of the estrogen receptor alpha (ER-alpha) signaling pathway - cell viability counter screen (AID 743074; calls by dose curve;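 note: HEK293 cells carrying ER-alpha-UAS-bla reporter stimulated with 17beta-estradiol; nearly all actives have a fitted effect of over 45% in size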)
[14] = target: Estrogen receptor (Homo sapiens) (UniProt P03372); test: qHTS assay to identify small molecule antagonists of the estrogen receptor alpha (ER-alpha) signaling pathway (AID 743069; active = well fitted curve in the direction sought with a large enough effect in the signal ratio in the repeat runs, not every such curve was filed as active; inconclusive = weak or mixed curves, or effect the other way; inactive = no such curve, though single readings can be large or run the other way; the % refers to the signal ratio)
Estrogen receptor (Homo sapiens), sequence (P03372 whole entry, looked up): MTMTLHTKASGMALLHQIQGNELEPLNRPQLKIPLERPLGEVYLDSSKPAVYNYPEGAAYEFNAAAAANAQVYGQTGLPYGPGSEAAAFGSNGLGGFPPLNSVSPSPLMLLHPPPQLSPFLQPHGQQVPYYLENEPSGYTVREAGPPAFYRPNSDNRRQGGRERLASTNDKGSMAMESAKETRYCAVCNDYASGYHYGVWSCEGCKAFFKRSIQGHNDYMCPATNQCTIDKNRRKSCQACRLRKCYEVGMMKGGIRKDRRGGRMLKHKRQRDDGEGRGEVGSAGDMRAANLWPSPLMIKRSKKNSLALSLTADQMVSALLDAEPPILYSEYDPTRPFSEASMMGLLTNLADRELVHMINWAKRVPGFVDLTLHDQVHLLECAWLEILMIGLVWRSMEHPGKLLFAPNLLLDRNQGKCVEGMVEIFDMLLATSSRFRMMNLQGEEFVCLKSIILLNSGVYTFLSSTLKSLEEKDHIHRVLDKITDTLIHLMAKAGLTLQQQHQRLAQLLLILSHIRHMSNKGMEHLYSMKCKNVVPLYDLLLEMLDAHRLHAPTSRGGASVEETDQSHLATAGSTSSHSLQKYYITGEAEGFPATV
Method in brief: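 Estradiol-stimulated ER-alpha-UAS-bla HEK293 cells, 18 hr compound exposure at 37C. LiveBLAzer B/G substrate, 2 hr RT, fluorescence read.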

[15] = target: Estrogen receptor (Homo sapiens) (UniProt P03372); test: qHTS assay to identify small molecule agonists of the estrogen receptor alpha (ER-alpha) signaling pathway (AID 743075; calls by dose curve;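 note: HEK293 GripTite cells with ER-alpha and UAS-driven beta-lactamase reporter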; note: potency is the fitted concentration of half-maximal effect)
[16] = target: Estrogen receptor (Homo sapiens) (UniProt P03372); test: qHTS assay to identify small molecule agonists of the estrogen receptor alpha (ER-alpha) signaling pathway using the BG1 cell line (AID 743079); note: nearly all actives have a fitted effect of over 20% in size; note: potency is the fitted concentration of half-maximal effect
[17] = target: Peroxisome proliferator-activated receptor gamma (Homo sapiens) (UniProt P37231); test: qHTS assay to identify small molecule agonists of the peroxisome proliferator-activated receptor gamma (PPARg) signaling pathway (AID 743094; active = well fitted activation curve with a large enough effect in the signal ratio in the repeat runs, not every such curve was filed as active; inconclusive = weak or mixed curves, or effect the other way; inactive = no such curve, though single readings can be large or run the other way; the % refers to the signal ratio)
Peroxisome proliferator-activated receptor gamma (Homo sapiens), sequence (P37231 whole entry, looked up): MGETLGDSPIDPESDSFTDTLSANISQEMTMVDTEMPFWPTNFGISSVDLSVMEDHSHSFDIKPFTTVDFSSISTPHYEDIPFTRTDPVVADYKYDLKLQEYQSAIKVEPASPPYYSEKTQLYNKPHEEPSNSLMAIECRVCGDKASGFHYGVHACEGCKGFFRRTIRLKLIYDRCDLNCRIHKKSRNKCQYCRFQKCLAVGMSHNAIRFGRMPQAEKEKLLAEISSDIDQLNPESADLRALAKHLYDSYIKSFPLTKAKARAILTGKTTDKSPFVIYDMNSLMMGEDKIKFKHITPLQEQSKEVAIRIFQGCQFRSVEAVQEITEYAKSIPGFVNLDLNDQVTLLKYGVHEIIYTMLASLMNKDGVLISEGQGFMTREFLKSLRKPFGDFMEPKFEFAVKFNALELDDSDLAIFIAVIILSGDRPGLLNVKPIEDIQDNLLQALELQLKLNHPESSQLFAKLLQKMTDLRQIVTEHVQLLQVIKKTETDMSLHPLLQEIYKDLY
Method in brief: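 Beta-lactamase FRET fluorescence was the read-out after a 1 h room-temperature substrate step, following 17 h compound treatment at 37C of HEK293H cells expressing a UAS-driven bla reporter responsive to PPARg.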

[18] = target: Nuclear receptor subfamily 1 group I member 2 (Rattus norvegicus) (UniProt Q9R1A7); test: Rat pregnane X receptor (rPXR) activation by small molecules, qHTS assay (AID 1346983); details: rPXR luciferase reporter cells, One-Glo luminescence, 24 h; max activation: active compounds read high; note: nearly all actives have a fitted effect of over 20% in size
Nuclear receptor subfamily 1 group I member 2 (Rattus norvegicus), sequence (Q9R1A7 whole entry, looked up): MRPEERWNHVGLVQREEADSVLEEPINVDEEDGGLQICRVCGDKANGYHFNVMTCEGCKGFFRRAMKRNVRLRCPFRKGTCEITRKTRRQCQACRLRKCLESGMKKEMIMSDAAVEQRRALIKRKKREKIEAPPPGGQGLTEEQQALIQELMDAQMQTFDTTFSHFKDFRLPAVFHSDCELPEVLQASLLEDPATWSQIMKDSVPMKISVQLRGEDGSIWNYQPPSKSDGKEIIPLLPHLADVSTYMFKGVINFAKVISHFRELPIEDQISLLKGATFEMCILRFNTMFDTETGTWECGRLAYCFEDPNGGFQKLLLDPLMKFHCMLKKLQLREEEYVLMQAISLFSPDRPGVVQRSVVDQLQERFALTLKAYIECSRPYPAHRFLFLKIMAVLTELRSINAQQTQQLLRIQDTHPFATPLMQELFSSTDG
Method in brief: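 Cell-based rPXR luciferase reporter assay, 2,000 cells per well, rested 5hr at 37 C before compound addition in DMSO, then 24 hr at 37 C. One-Glo reagent was added and luminescence read after 30 min at room temperature.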

[19] = target: Nuclear receptor subfamily 1 group I member 2 (Homo sapiens) (UniProt O75469); test: CYP3A4 induction through human pregnane X receptor (PXR) by small molecules, qHTS assay (AID 1346984); note: nearly all actives have a fitted effect of over 40% in size; note: potency is the fitted concentration of half-maximal effect
Method in brief: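 Luminescence readout: luciferase signal after One-Glo (30 min, room temperature), following 3 h at 37C with 3uM final Luciferin-IPA P450 substrate. Cells were DPX-2 (HepG2, PXR/CYP3A4-luc co-transfected) dosed for 24 h.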

[20] = target: Nuclear receptor subfamily 1 group I member 2 (Homo sapiens) (UniProt O75469); test: Human pregnane X receptor (PXR) activation by small molecules, qHTS assay (AID 1346985); note: nearly all actives have a fitted effect of over 40% in size; note: potency is the fitted concentration of half-maximal effect
Method in brief: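 DPX-2 cells (HepG2 co-transfected with a PXR response element and a CYP3A4-promoter luciferase construct) were seeded at 2,000 per well, rested 5 hr at 37C, then exposed to DMSO-dissolved compounds for 24 hr. Activation was read as luciferase luminescence.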
% is set by controls: 0 for no effect and ±100 for the full control effect.

O=C(O)/C=C/C(=O)O
inactive: Potency [1] | Potency [2] | Potency [3] | Potency [4] | Potency [5] | Potency [6] | Potency [7] | Potency [8] | Potency [9] | Potency [10] | Potency [11] | Potency [12] | Potency [13]

Oc1c(Cl)cc(Cl)cc1Cl
inactive: Potency [4] | Potency [5] | Potency [11] | Potency [12]
active: Potency [3] 17 µM and 48.6 µM

CC(C)(C)c1ccc(O)cc1
active: Potency [3] 55.8 µM and 43.3 µM
inactive: Potency [4] | Potency [5]

O=[N+]([O-])c1ccccc1Cl
inactive: Potency [4] | Potency [5] | Potency [11]

Cc1ccc(O)cc1C
inactive: Potency [4] | Potency [5] | Potency [12]

Cc1ccc2ccccc2c1C
inactive: Potency [4] | Potency [5]

O=C(O)/C=C\C(=O)O
inactive: Potency [1] | Potency [3] | Potency [6] | Potency [7] | Potency [8] | Potency [9] | Potency [10] | Potency [11] | Potency [12] | Potency [13]

OC(c1ccccc1)(c1ccccc1)C1CN2CCC1CC2 (stereo unspecified)
active: Potency [6] 26.6 µM | Potency [11] 29.8 µM
inactive: Potency [1] | Potency [2] | Potency [4] | Potency [5] | Potency [9] | Potency [12] | Potency [14] | Potency [13] | Potency [15] | Potency [16] | Potency [17] | max activation [18] 17.5% | Potency [19] | Potency [20]

COc1ccc2c(c1)C13CCCC[C@@H]1C(C2)N(C)CC3 (stereo partly specified)
inactive: Potency [1] | Potency [3] | Potency [4] | Potency [5] | Potency [8] | Potency [9] | Potency [10] | Potency [12] | Potency [14] | Potency [13] | Potency [15] | Potency [16] | Potency [17] | max activation [18] -0.312% | Potency [19] | Potency [20]

O=C1CCCCC1CN1CCCCC1 (stereo unspecified)
inactive: Potency [1] | Potency [2] | Potency [3] | Potency [4] | Potency [5] | Potency [9] | Potency [10] | Potency [11] | Potency [12] | Potency [14] | Potency [13] | Potency [15] | Potency [16] | Potency [17] | max activation [18] -4.76% | Potency [19] | Potency [20]
active: Potency [6] 23.7 µM

CCCCNCC(O)c1ccc(O)cc1 (stereo unspecified)
inactive: Potency [1] | Potency [2] | Potency [3] | Potency [4] | Potency [6] | Potency [7] | Potency [8] | Potency [9] | Potency [10] | Potency [11] | Potency [12] | Potency [13] | max activation [18] -0.163% | Potency [19] | Potency [20]

CCCCCCCCCC(=O)O[C@H]1CC[C@H]2[C@@H]3CCC4=CC(=O)CC[C@]4(C)[C@H]3CC[C@]12C
active: Potency [15] 10.7 µM [inconclusive] | Potency [16] 0.335 µM
inactive: Potency [1] | Potency [2] | Potency [3] | Potency [4] | Potency [5] | Potency [7] | Potency [8] | Potency [9] | Potency [11] | Potency [12] | Potency [14] | Potency [13] | Potency [17] | max activation [18] -1.38% | Potency [19] | Potency [20]

CCCCCc1cc(O)c2c(c1)OC(C)(C)[C@@H]1CCC(C)=C[C@@H]21
active: Potency [3] 3.76 µM | Potency [7] 13.3 µM | Potency [8] 10.6 µM | Potency [10] 13.3 µM | Potency [11] 16.8 µM | Potency [20] 7.94 µM
inactive: Potency [1] | Potency [2] | Potency [4] | Potency [9] | Potency [13] | Potency [15] | max activation [18] -3.2% | Potency [19]

O=C1CN(O)C(c2ccccc2)=c2cc(Cl)ccc2=N1
inactive: Potency [1] | Potency [3] | Potency [4] | Potency [5] | Potency [6] | Potency [7] | Potency [8] | Potency [9] | Potency [10] | Potency [11] | Potency [12] | Potency [13] | Potency [17] | max activation [18] -6.23% | Potency [19] | Potency [20]

CCC1(c2cnc[nH]2)Cc2ccccc2C1
inactive: Potency [1] | Potency [2] | Potency [4] | Potency [5] | Potency [9] | Potency [11] | Potency [12] | Potency [14] | Potency [13] | Potency [15] | Potency [16] | Potency [17]
active: Potency [6] 21.1 µM and 26.6 µM | Potency [7] 26.6 µM | Potency [8] 26.6 µM

CCOc1ccc2c3c1O[C@H]1[C@@H](O)C=C[C@H]4[C@@H](C2)N(C)CC[C@@]341
active: Potency [19] 7.94 µM
inactive: Potency [1] | Potency [2] | Potency [3] | Potency [4] | Potency [8] | Potency [9] | Potency [12] | Potency [14] | Potency [13] | Potency [15] | Potency [16] | Potency [17] | max activation [18] -1.03% | Potency [20]

CC(C)C[C@H](CN)CC(=O)O
inactive: Potency [1] | Potency [2] | Potency [3] | Potency [5] | Potency [6] | Potency [7] | Potency [8] | Potency [10] | Potency [14] | Potency [13] | Potency [15] | Potency [17] | max activation [18] -2.72% | Potency [19] | Potency [20]
active: Potency [16] 13.3 µM

[S]=[Sb](=[S])[S][Sb](=[S])=[S]
inactive: Potency [1] | Potency [2] | Potency [3] | Potency [4] | Potency [5] | Potency [8] | Potency [9] | Potency [10] | Potency [11] | Potency [12] | Potency [14] | Potency [13] | Potency [15] | Potency [16] | Potency [17] | max activation [18] -0.774% | Potency [19] | Potency [20]
